# Measured values reported in PubChem BioAssay AID1345082 (National Center for Advancing Translational Sciences (NCATS), 2018).
# About 4,000 (4.3%) of roughly 94,000 compounds were called active. Inconclusive results (about 29%) are left out. The full list was thinned out, with actives kept by preference. A number with no mark means an inactive call. Calls follow the shape of the dose curve; as a rule, active = well fitted inhibition curve with a large enough effect; inconclusive = small, poorly fitted or top-dose-only effect; inactive = no such curve, though single readings can be large or run the other way.
# Experiment: Cytotoxic Profiling in NIH 3T3 Cell Line of Diverse Libraries Using Quantitative High-Throughput Screening; also: nearly all actives have a fitted effect of over 55% in size
# Details: NIH 3T3 viability, CellTiter-Glo ATP luminescence, 48-72 h; series mostly up to 96.7 µM; activity change, negative = cytotoxicity: at the top concentration
# Text: Cell-based phenotypic screening is a commonly used approach to discover biological pathways, novel drug targets, chemical probes and high-quality hit-to-lead molecules. Many hits identified from high-throughput screening campaign are ruled out through a series of follow-up potency, selectivity/specificity, and cytotoxicity assays. Prioritization of molecules with little or no cytotoxicity for a more in-depth downstream evaluation influence the future direction of projects, so cytotoxicity profiling of the screening libraries at early stage is essential for increasing the likelihood of candidate success. In this study, we analyzed results from a cell-based cytotoxicity screening campaign, comprising nearly 10,000 compounds in NCATS annotated libraries, and over 100,000 compounds in a diversity library, evaluated in four normal cell lines (HEK 293, NIH 3T3, CRL-7250 and HaCat) and a cancer cell line (KB 3-1, a HeLa subline) with overall screening outcomes, hit rates, pan-activity and selectivity. For the annotated library, we also examined the primary targets and mechanistic pathways regularly associated with cell death. To our knowledge, this is the first study to use high-throughput screening to profile large libraries for cytotoxicity assessment in both normal and cancer cell lines. In summary, the results generated here constitutes a valuable resource for the scientific community and provides insight on identifying cytotoxic compounds with particular mechanisms of action, and prioritizing compounds with suitable cytotoxicity profile for further evaluation.
# NIH 3T3 cells were seeded into white 1536-well plates using a Multidrop Combi peristaltic dispenser (ThermoFisher, Waltham, MA) at a density of 400 cells/well in 5 uL of medium respectively. A pintool (Kalypsys) was used to transfer 23 nL of compound solution to the 1536-well assay plates. After 48 or 72 hr incubation at 37 degree Celsius, 5% CO2 and 95% humidity, 2.5 uL of CellTiter-Glo (Promega) was dispensed into each well using a dispenser (Aspect Automation, St. Paul, MN) with solenoid valves (Lee Valves, Westbrook CT). Plates were left at room temperature for 10 min before imaging the ATP-coupled luminescence using a ViewLux microplate imager (PerkinElmer, Waltham, MA).
# % is scaled to controls: 0 for no effect and ±100 for the full control effect; potency is read from the fitted curve at half-maximal effect.
Structure (SMILES),Potency,"activity change, negative = cytotoxicity",outcome
O=C(c1ccc2cc[nH]c2c1)N1CCN(Cc2cnc[nH]2)CC(O)C1 (stereo not drawn),,-0.94%,
O=C1c2cc(N3CCOCC3)nc(-c3cccnc3)c2CN1C1COC1,8.91 µM (active),,
COc1cncc(-c2cccc(COc3ccc4c(cnn4CC[S+](C)(=O)[O-])c3)c2)c1,56.2 µM (active),,
CC1=C[C@@H](CNC(C)C)[C@H](C(C)C)C[C@H]1Cc1nnc(-c2ccc(C)cc2)o1,50.1 µM (active),,
CC[C@H]1CN(C(=O)Nc2ccccc2)CC[C@H]1CC(=O)Nc1ccccc1,,-17.9% [at 174 µM],
CCc1nc(N(C)Cc2nccn2Cc2ccccc2)c2cnn(C)c2n1,,-36.8%,
CCn1ccc(C(=O)NCC2CCCCC(=O)N2)n1 (stereo not drawn),,-4.36%,
COc1ccc(CN2CCN3C(=O)N(c4ccccc4)C[C@H]3C2)cn1,,-29.7% [at 174 µM],
COCC(=O)NC1CCC12CCN(C(=O)Nc1ccccc1)CC2 (stereo not drawn),,-13.9%,
CC(=O)N1CCN(C(=O)c2ccc3nc(-c4ccncc4)oc3c2)CC1,,-10%,
COC1CN(c2cccc(F)c2)C12CCN(C1CCOCC1)CC2 (stereo not drawn),,-18%,
Cc1cc(C)c(-c2nc3ncccc3[nH]2)[nH]1,,-16.4% [at 174 µM],
COCC(=O)Nc1ccc([C@@H](O)[C@H]2COCC(=O)N2Cc2ccc(C(F)(F)F)cc2)cc1,,-11.3%,
CCOc1ccccc1CN1CCN(C2CCN(C(C)C)CC2)C(CCO)C1 (stereo not drawn),,-19.7%,
Cc1noc(C)c1[S+](=O)([O-])N1CCC2(CC1)C(=O)NN=C2c1cccnc1,,-26.3%,
CCc1noc(-c2ccn3c(CNC(=O)c4ccco4)nnc3c2)n1,,-2.86%,
O=C(c1ccc(Cl)cc1)N1CCCC2(CNc3ncccc3[S+](=O)([O-])N2)C1 (stereo not drawn),,-20%,
CN(C)c1cccc(-c2ncc3c(n2)OCCN(Cc2ccc(F)cc2F)C3=O)c1,,-22.8% [at 138 µM],
CC1=C[C@@H](CNC2CCN(C)CC2)[C@H](C(C)C)C[C@H]1Cc1nc2ccccc2[nH]1,35.5 µM (active),,
N#Cc1cccc(CN2CCCN(S(=O)(=O)c3ccccc3)CCC(=O)NCC2)c1,,-29.7%,
CN(C)C(=O)N1CCCC1C(=O)N1CCC(c2nc3ccncc3[nH]2)C1 (stereo not drawn),,-7.11% [at 138 µM],
COc1ccc(N2Cc3c(NCc4cccs4)ncnc3N(C)CC2=O)cc1,,-18.8%,
CCN(C1CCOCC1)C1CN(C(=O)C2CC2)C1,,-3.57%,
O=C1Nc2ccccc2CC12CCN2Cc1cncs1 (stereo not drawn),,-7.66% [at 138 µM],

Structure (SMILES),Potency,"activity change, negative = cytotoxicity",outcome
CC(=O)N1CCCC(c2nn(-c3ccccc3)c(=O)[nH]2)C1 (stereo not drawn),,-15.9% [at 138 µM],
CCCN1CCN(C(=O)C2CCCN(c3cnn(Cc4ccccc4)c(=O)c3)C2)CC1 (stereo not drawn),,-15%,
Cn1ncc(N2CCC(C(=O)NC3CCCC3)C2)cc1=O (stereo not drawn),,-3.98%,
CCCc1nc(NCC(c2ccccn2)N2CCOCC2)c2cnn(C)c2n1 (stereo not drawn),,-21.1%,
CN(c1ccccc1)c1cc(=O)c2ccnc(Nc3cccc([S+](C)(=O)[O-])c3)c2o1,8.91 µM (active),,
CNC(=O)c1cc(C2CC2)nc2onc(C3CCN(C(=O)Cc4ccc(OC)cc4)CC3)c12,,-23.1%,
COc1cccc(C(=O)N2CCC(c3nn(-c4ccccc4)c(=O)[nH]3)CC2)c1,,-22.9%,
Cc1cccc(C)c1NC(=O)CN1C(=O)NC(c2ccc(Cl)cc2)C2=C1COC2=O (stereo not drawn),,-22.8%,
COc1ccc(CNC(=O)CC[C@@H]2CNC(=O)[C@@H]3C[C@H](NC(=O)Nc4ccsc4)CN23)cc1,,-13.2%,
CCCN1CCCC2(CCN(C(=O)C(=O)c3cccn3C)C2)C1=O (stereo not drawn),,0.429%,
O=C(NCC1CCN(c2cc(-c3ccc(Cl)cc3)[nH]n2)CC1)c1ccc2nc[nH]c2c1,35.5 µM (active),,
CN1CCC(N2CC[C@H](c3nc4ccccc4s3)C2)CC1,35.5 µM (active),,
O=C(NC1CC1)c1cc2n(n1)CCN(C(=O)c1ccc3n[nH]nc3c1)C2,,-13.9%,
COCCC1(NC(=O)c2ccccc2)CCN(Cc2ccc(F)cc2F)CC1,,-5.71%,
O=C(Cc1ccccc1)NC1CCCc2c1[nH]c1c(Cl)cccc21 (stereo not drawn),35.5 µM (active),,
OC1(CN2CCC(CCn3cccn3)CC2)CNCCOC1 (stereo not drawn),,-1.98%,
O=c1n(CCN2CCN([S+](=O)([O-])c3cccs3)CC2)nc2n1CCCC2,,-21.4%,
Cc1cnc(CCNC(=O)c2ccco2)n1C1CCC1,,-12.6%,
Cc1noc(C2CC3(CCN(C(=O)c4cccnc4C)CC3)CN2C)n1 (stereo not drawn),,1.03%,
CN1C(=O)CCC2(CNC(=O)c3ccoc3)CCCC=C12 (stereo not drawn),,,inactive
COc1ccccc1C(=O)N1CCCN(CCc2ccccc2)c2ccccc21,31.6 µM (active),,
C=CCOC(=O)Nc1nc2c(s1)C[C@@H]1[C@](C)(CO)[C@H](O)CC[C@@]1(C)[C@@H]2CC(=O)N(CC)CC,,-24.1%,
CCn1ccnc1CN(C)C1CCCN(CCc2ccccc2)C1 (stereo not drawn),,-15.6%,
CC(C)c1ccc(CN2CCc3nc(N(C)C)[nH]c(=O)c3CC2)cc1,,-28.1%,
